± gives the standard deviation.
How the values were obtained:
Details in all cases: modulator concentration 10 µM
[1] = tested on: RAW-Dual (murine macrophage reporter line); test: NF-kB reporter (SEAP) activity fold change vs agonist alone; higher = enhanced NF-kB activity
Summary of the method: (§1)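 Overnight stimulation with a PRR agonist followed pre-incubation for 1 hour at 37 °C with compound at 10 μM final. This was done in RAW-Dual murine macrophage reporter cells seeded at 50 000 per well in 384-well plates. NF-κB (SEAP, QUANTI-Blue absorbance at 620 nm) and IRF (Lucia luciferase, QUANTI-Luc luminescence) were read from the supernatant. Each reporter's fold change relative to the mean agonist-only control on the same plate was averaged over replicate plates.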

[2] = tested on: RAW-Dual (murine macrophage reporter line); test: IRF reporter (Lucia luciferase) activity fold change vs agonist alone; higher = enhanced IRF activity
Summary of the method: as §1

[3] = tested on: RAW-Dual (murine macrophage reporter line); test: viability score (confluency relative to resting cells, overnight) (fraction); higher = more viable, active = viable (0.7 or more)
Summary of the method: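 Confluency was the readout: RAW-Dual macrophages were imaged with IncuCyte after an overnight exposure to compound at 10 μM final. IncuCyte software produced two masks over all imaged wells. The viability score expresses confluency against resting cells, and both masks had to exceed 70% of resting cells for a compound to meet the cutoff.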

[4] = agonist: CpG ODN 1826 0.5 ug/mL

| SMILES | NF-kB reporter [1, 4] | NF-kB reporter ([1]; agonist: LPS 0.1 ug/mL) | NF-kB reporter ([1]; agonist: MPLA […]) | IRF reporter ([2]; agonist: 3'3'-cGAMP 10 ug/mL) | IRF reporter ([2]; agonist: LPS 0.1 ug/mL) | IRF reporter ([2]; agonist: MPLA […]) | viability score [3] |
| --- | --- | --- | --- | --- | --- | --- | --- |
| CNC(C)CCC=C(C)C.CNC(C)CCC=C(C)C (configuration not stated) [Prestw-1023] | 1.07 ± 0.082 | 0.976 ± 0.12 | 1.01 ± 0.16 | 1 ± 0.047 | 1.17 ± 0.16 | 1.23 ± 0.28 | 1.04 (active) |
| COc1cc(Br)c(C=C(C#N)c2nn(-c3ccccc3)c(N)c2C#N)cc1OC | 1.25 ± 0.1 | 1.09 ± 0.08 | 1.07 ± 0.1 | 0.936 ± 0.025 | 1.25 ± 0.24 | 1.18 ± 0.25 | 1.01 (active) |
| O=c1[nH]cnc2scc(-c3ccc(Br)cc3)c12 | 0.924 ± 0.067 | 1.08 ± 0.073 | 1.03 ± 0.061 | 1.14 ± 0.042 | 1.65 ± 0.13 | 1.29 ± 0.16 | 0.975 (active) |
| COC(CNC(=O)c1cccc(Cl)c1)c1ccccc1C (configuration not stated) | 0.774 ± 0.038 | 0.876 ± 0.092 | 0.958 ± 0.075 | 0.965 ± 0.059 | 1.22 ± 0.23 | 1.37 ± 0.34 | 0.999 (active) |
| CNC1(C)C2CCC(C2)C1(C)C.Cl (configuration not stated) | 0.914 ± 0.23 | 0.931 ± 0.058 | 0.961 ± 0.061 | 0.911 ± 0.078 | 1.1 ± 0.24 | 1.06 ± 0.12 | 1 (active) |
| O=Cc1c[nH]c2ccccc12 | 0.913 ± 0.2 | 1.5 ± 0.14 | 1.4 ± 0.23 | 0.982 ± 0.04 | 1.25 ± 0.26 | 1.54 ± 0.16 | 0.985 (active) |
| COc1cc2nc(N3CCN(C(=O)C4CCCO4)CC3)nc(N)c2cc1OC.Cl.O.O (configuration not stated) | 0.675 ± 0.12 | 0.937 ± 0.069 | 0.863 ± 0.052 | 0.963 ± 0.029 | 1.09 ± 0.094 | 1.16 ± 0.2 | 0.996 (active) |
| Cc1ccc(S(=O)(=O)N2CCC2)cc1 | 1.03 ± 0.11 | 0.756 ± 0.097 | 1.07 ± 0.1 | 1.02 ± 0.047 | 1.37 ± 0.22 | 1.51 ± 0.39 | 1.02 (active) |
| Cc1cccc(OCCCSc2nc3ccccc3[nH]2)c1 | 0.919 ± 0.076 | 0.973 ± 0.11 | 1.14 ± 0.11 | 0.671 ± 0.021 | 1.28 ± 0.21 | 1.39 ± 0.24 | 0.949 (active) |
| Cc1cc(Nc2cc(CN3CCOCC3)c3nc(C)c(Cc4ccc(Cl)cc4F)n3n2)[nH]n1 | 2.15 ± 0.29 | 1.46 ± 0.39 | 1.59 ± 0.13 | 0.291 ± 0.025 | 0.884 ± 0.16 | 2.72 ± 0.31 | 0.0653 (inactive) |
| CC(=O)N1CCN=C1SCc1cccc(C(F)(F)F)c1 | 0.767 ± 0.06 | 0.698 ± 0.059 | 0.896 ± 0.029 | 0.572 ± 0.035 | 0.912 ± 0.068 | 0.88 ± 0.08 | 0.99 (active) |
| NC(C(=O)O)c1ccccc1F (configuration not stated) | 0.928 ± 0.11 | 0.966 ± 0.11 | 0.994 ± 0.039 | 0.939 ± 0.056 | 0.969 ± 0.053 | 0.81 ± 0.082 | 1 (active) |
| NC(CO)(CO)CO.O=C(c1ccccc1)c1ccc2n1CCC2C(=O)O (configuration not stated) | 0.916 ± 0.18 | 1.05 ± 0.087 | 0.977 ± 0.14 | 0.933 ± 0.032 | 1.07 ± 0.2 | 1.15 ± 0.19 | 1.01 (active) |
| O=C(c1ccccc1)c1cc([N+](=O)[O-])ccc1N1CCOCC1 | 2.4 ± 0.19 | 1.15 ± 0.069 | 1.88 ± 0.13 | 0.297 ± 0.03 | 1.65 ± 0.12 | 1.48 ± 0.32 | 0.739 (active) |
| COc1ccc([C@@H]2Sc3ccccc3N(CCN(C)C)C(=O)[C@@H]2OC(C)=O)cc1.Cl | 0.958 ± 0.074 | 1.02 ± 0.053 | 1.21 ± 0.064 | 0.969 ± 0.15 | 0.997 ± 0.11 | 1.05 ± 0.1 | 0.985 (active) |
| CCOC(=O)C1CCCN(S(=O)(=O)c2ccc(F)cc2)C1 (configuration not stated) | 1.07 ± 0.12 | 1.1 ± 0.11 | 0.97 ± 0.059 | 0.964 ± 0.06 | 1.3 ± 0.18 | 1.02 ± 0.3 | 0.983 (active) |
| CCCCOc1ccc(S(=O)(=O)NCCCn2ccnc2)cc1 | 0.946 ± 0.078 | 1.18 ± 0.089 | 1.21 ± 0.071 | 1.07 ± 0.038 | 1.84 ± 0.13 | 1.58 ± 0.2 | 0.987 (active) |
| N#Cc1cc(-c2n[nH]c(-c3ccncc3)n2)ccn1 | 0.998 ± 0.19 | 1.06 ± 0.32 | 0.958 ± 0.077 | 0.891 ± 0.035 | 1.13 ± 0.25 | 1.12 ± 0.28 | 1 (active) |
| CCCc1nc(C(C)(C)O)c(C(=O)OCc2oc(=O)oc2C)n1Cc1ccc(-c2ccccc2-c2nnn[nH]2)cc1 [Prestw-1190] | 1.09 ± 0.18 | 1.15 ± 0.2 | 1 ± 0.15 | 0.916 ± 0.036 | 0.987 ± 0.094 | 1.14 ± 0.15 | 1 (active) |
| C=CCN1CCCC1CNC(=O)c1cc2nn[nH]c2cc1OC.Cl (configuration not stated) | 0.987 ± 0.2 | 1.05 ± 0.16 | 0.962 ± 0.14 | 0.917 ± 0.045 | 1.3 ± 0.31 | 0.93 ± 0.07 | 0.999 (active) |
| CC(C)OC(=O)c1c(NC(=O)C2CC=CCC2C(=O)O)sc2c1CCCC2 (configuration not stated) | 0.92 ± 0.12 | 0.999 ± 0.056 | 0.901 ± 0.054 | 0.965 ± 0.024 | 1.29 ± 0.18 | 1.14 ± 0.28 | 1.01 (active) |
| O=S1(=O)CCC(NCc2ccccc2C(F)(F)F)C1 (configuration not stated) | 0.997 ± 0.095 | 1.13 ± 0.11 | 0.978 ± 0.08 | 1.02 ± 0.071 | 1.03 ± 0.092 | 1.04 ± 0.32 | 1 (active) |
| O=c1c(-c2ccc(O)cc2)coc2cc(O)cc(O)c12 | 1.54 ± 0.4 | 1.01 ± 0.26 | 1.2 ± 0.079 | 0.625 ± 0.02 | 0.76 ± 0.29 | 0.842 ± 0.1 | 0.945 (active) |
| NC(Cc1cc(I)c(Oc2cc(I)c(O)c(I)c2)c(I)c1)C(=O)O (configuration not stated) | 0.948 ± 0.23 | 0.984 ± 0.098 | 0.94 ± 0.073 | 0.901 ± 0.036 | 1.18 ± 0.2 | 1.12 ± 0.14 | 1 (active) |
| Cc1cc(C#N)cc(C)c1Oc1nc(Nc2ccc(C#N)cc2)nc(N)c1Br | 1.15 ± 0.049 | 1.3 ± 0.1 | 1.5 ± 0.14 | 1.39 ± 0.21 | 1.05 ± 0.24 | 1.28 ± 0.42 | 0.97 (active) |
| Cc1cc(C(=O)N2CCC(Oc3cccc4cccnc34)CC2)n(C)n1 | 0.994 ± 0.3 | 1.08 ± 0.054 | 1.07 ± 0.081 | 0.942 ± 0.035 | 1.03 ± 0.11 | 1.13 ± 0.18 | 0.536 (inactive) |

Source: the supplement of paper PMC10646978
